Measurements taken from PubChem BioAssay (NCI).
Compounds without any hit were thinned out: in the full panel of roughly 83,000, 20% have a hit.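 The endpoint reported here, percent growth, reads 100 for growth as untreated, 0 for no net growth and -100 for all cells dead.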 Values without a mark were called inactive. Calls of active or inactive are those of the source. Rule for the calls: active = growth percent below 10; inactive = the rest.

The molecules below were run on HL-60(TB) leukemia (assay: NCI-60 one-dose screen, 48 h (100 = growth as untreated, 0 = no growth, -100 = all killed)). Settings: 10 µM unless noted.

Compound | growth
C(/C=C/c1ccccc1)=Nc1ccc(CCc2ccc(N=C/C=C/c3ccccc3)cc2)cc1 | 42.9%
CCCCCC(=O)c1ccc(OCCCN2CCN(C(=O)OCC)CC2)cc1 | 72.4%
COc1cc(C2CC(c3c(C)[n+]([O-])c4ccccc4[n+]3[O-])=NN2)cc(OC)c1OC (stereo not given) | 97.8%
CC(C)(C)OC(=O)N1CCC(O)[C@@H](O[Si](c2ccccc2)(c2ccccc2)C(C)(C)C)[C@H]1/C=C/c1ccccc1 (stereo not given in full) | 55.9%
O=C(Nc1cccc2c1C(=O)c1cccc(Nc3cccc4c3C(=O)c3cccc(NC(=O)c5ccccc5)c3C4=O)c1C2=O)c1ccccc1 | 118%
Cn1cccc1-c1nc2c3c(ccc2[nH]1)C(=O)c1ccccc1C3=O | 82.3%
COCC(=O)Oc1cc(-c2ccc(C)cc2C)c(OC(=O)COC)c(-c2ccc(C)cc2C)c1 | 36.9%
COc1ccc2c(c1)C(=Nc1cc(OC)c(OC)c(OC)c1)C(=O)N2 | 96.1%
N=C(N)c1ccc(-c2ccc(-c3ccc4ccccc4c3)s2)s1 | -56.4% (active)
COc1ccc2[nH]c(O)c(/C=c3/cc4c(c(-c5cc(OC)c(OC)c(OC)c5)n3)=Nc3ccccc3-4)c2c1 | 58.8%
C/C(=N\Nc1ccc2ccccc2n1)c1ccccn1 | -39% (active)
CNC(=O)c1cc(Oc2cccc3nc(NC(=O)Nc4cc(C(F)(F)F)ccc4Cl)ccc23)ccn1 | 103%
Nc1cc(Cl)cc2cccnc12 | 72.3%
CCOC(=O)c1cc(-c2ccc(OC)cc2)[nH]c1NNC(=O)CCOC | 90.8%
O=C1Cc2c(sc3c(F)cccc23)C(c2ccccc2[N+](=O)[O-])N1 (stereo not given) | 116%
COc1nc2c(cc1S(=O)(=O)c1ccccc1)CCc1c-2cnn1-c1ccccc1 | 58.7%
Cc1ccccc1CNc1ncnc2[nH]ncc12 | 49.2%
O=C(O)CC1CCCCC1c1ccccc1 (stereo not given) | 99.9%
NC1=C(C/C(N)=N\O)C(c2ccccc2Cl)c2c(ccc3ccccc23)O1 (stereo not given) | 84.9%
CCCOC(=O)c1ccc2c(c1)[N+](=O)C(C(=O)c1ccccc1)=C(C(F)(F)F)[N+]2=O | -71.6% (active)

Compound | growth
C=C(C=O)[C@@H]1CC=C(C=O)CC1 | -33.2% (active)
O=C1C(Cl)=C(Nc2ccc3c(c2NC2=C(Cl)C(=O)c4ccccc4C2=O)C(=O)c2ccccc2C3=O)C(=O)c2ccccc21 | -8.26% (active)
CNC(=O)NCC1OC(n2cnc3c(NC(=O)Nc4ccccc4)ncnc32)C2OC(C)(C)OC12 (stereo not given) | 83.9%
COc1cc(/C=C/C(=O)c2ccc(-n3cc(CN4CCN(c5cc6c(cc5F)c(=O)c(C(=O)O)cn6C5CC5)CC4)nn3)cc2)ccc1O | 90.3%
O=C(Nc1ccc(-n2cc(-c3ccncc3)c(-c3ccc(Cl)c(O)c3)n2)cc1)c1ccc(Cl)c(Cl)c1 | -27% (active)
O=C(/C=C/c1ccccn1)c1ccccc1 | 1.48% (active)
COc1ccc(C(=O)/C=C/c2ccc(N3CCCCC3)cc2)cc1OC | 78.9%
CCCN(CCC)C(=O)[C@H](CC)[C@@H]1CC[C@@H](C)[C@@H]([C@H](C)[C@@H](O)[C@@H](C)C(=O)[C@H](CC)C2O[C@]3(C=C[C@@H](O)[C@]4(CC[C@@](C)([C@H]5CC[C@](O)(CC)[C@H](C)O5)O4)O3)[C@H](C)C[C@@H]2C)O1 (stereo not given in full) | -47.7% (active)
O=C(O)c1ccc(-n2cc(/C=N/Nc3ccccc3)c(-c3ccc(F)cc3F)n2)cc1 | 15.1%
CNC(=O)c1cc(Oc2ccc(NC(=O)Nc3ccc(Cl)c(SC)c3)c(F)c2)ccn1 | 45.5%
CN1C(=O)N(C)C2C1NN=c1s/c(=C\c3ccccc3)c(=O)n12 (stereo not given) | 16.9%
C/C(=C\CCc1ccsc1)CC/C=C(\C)CCCN1CCN(CCO)CC1 | -38.3% (active)
Cc1cc(=O)[nH]c(NN=C2CCCC2)n1 | 94.6%
NCCNc1ccc2cc(-c3nc4ccccc4[nH]3)c(=O)oc2c1 | 80.1%
CCOc1cc(-c2ccc[nH]2)[nH]c1/C=C1\N=C(C)C(C(=O)OC)=C1C | -42.7% (active)
COc1ccc(-c2cnc3ccccc3n2)cc1 | 97%
CCN1C(=O)N(CC)C2NC(SC)=NC21 (stereo not given) | 103%
CCOC(=O)c1c(-c2ccc(OC)cc2)c(C#N)c2c(C#N)c(N)nn2c1N | -40.4% (active)
CCOC(=O)Nc1cc(-c2ccc(C)c(NS(C)(=O)=O)c2)nn2c(C)nnc12 | 10.8%
O=C(Nc1nccs1)c1noc2ccccc12 | 95%
